Results published in PubChem BioAssay (Tox21).
Results filed as inconclusive are left out. Activity calls are given as the source filed them. Unless noted, calls follow the shape of the dose curve; as a rule, active = well fitted curve in the direction sought with a large enough effect in the repeat runs; inconclusive = weak or mixed curves; inactive = no such curve, though single readings can be large; an effect the other way counts as inactive or inconclusive.

Experiments:
[1] = qHTS assay for small molecule agonists of the p53 signaling pathway (AID 651631; calls by dose curve; also: nearly all actives have a fitted effect of over 15% in size)
How it was run: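 We treat p53RE-bla HCT-116 cells with compounds for 16 h at 37 °C, add LiveBLAzer B/G FRET substrate for 2 h at room temperature, and measure fluorescence intensity.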

[2] = qHTS assay for small molecules that induce genotoxicity in human embryonic kidney cells expressing luciferase-tagged ATAD5 (AID 651632); also: nearly all actives have a fitted effect of over 15% in size
How it was run: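 ATAD5-luc HEK293T, 2,000 cells/well; cpd or DMSO pin-transferred; 16 hr, 37C/5% CO2; Amplite 30 min RT; luminescence.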

[3] = qHTS assay for small molecule agonists of the p53 signaling pathway - cell viability (AID 651633; calls by dose curve;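 also: p53RE-bla HCT reporter cells with a stable beta-lactamase p53 reporter; series mostly up to about 83 µM; nearly all actives have a fitted effect of over 30% in size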)
How it was run: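 Viability counter-read: CellTiter-Glo luminescence (30 min, room temperature) in the same p53RE-bla plates. These plates had been exposed to compounds for 16 h at 37 C.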

[4] = qHTS assay for small molecules that induce genotoxicity in human embryonic kidney cells expressing luciferase-tagged ATAD5 - cell viability (AID 651634; calls by dose curve; also: nearly all actives have a fitted effect of over 25% in size)
How it was run: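 Fluorescence from CellTiter-Fluor, reporting protease activity within live cells, served as the viability read-out. HEK293T cells carrying luciferase-tagged ATAD5 had been treated with compound for 15.5 hr at 37C.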

[5] = qHTS assay for small molecule disruptors of the mitochondrial membrane potential - cell viability (AID 720634; calls by dose curve;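 also: human HepG2 liver cancer cells; series mostly up to about 83 µM; nearly all actives have a fitted effect of over 20% in size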)
How it was run: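 Cells: HepG2, 2,000/well, attached overnight. Compound 1 hr, 37 C/5% CO2. +m-MPI dye, +CellTiter-Glo 30 min RT. Readout: luminescence (ATP).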

[6] = qHTS assay for small molecule disruptors of the mitochondrial membrane potential (AID 720635); also: potency is read from the fitted curve at half-maximal effect
How it was run: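 Mitochondrial membrane potential tracked with Mito-MPS dye, red aggregates (ex 540/em 590 nm) against green monomers (ex 490/em 535 nm). Compound treatment 1 hr at 37C, dye 30 min in HepG2.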

[7] = qHTS assay to test for compound auto fluorescence at 590 nm (red) in HepG2 cells (AID 720674)
How it was run: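 We screened compounds on adherent HepG2 cells, incubating them for an hour at 37 C in 5% CO2 before reading emission at 590 nm under 540 nm excitation; values reflect equivalence to Rose Bengal sodium fluorescence.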

[8] = qHTS assay to test for compound auto fluorescence at 535 nm (green) in HepG2 cells (AID 720675)
[9] = qHTS assay to test for compound auto fluorescence at 460 nm (blue) in HEK293 cells (AID 720678)
How it was run: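 HEK293, 2,000 cells/well, 10% dialyzed FBS; attach 4-5 hr 37C; pin compound or DMSO; o/n 37C/5% CO2; fluorescence 405/460 nm; triamterene-equivalent units.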

[10] = qHTS assay to test for compound auto fluorescence at 590 nm (red) in HEK293 cells (AID 720679)
How it was run: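 Intensity at 540nm excitation and 590nm emission is reported as Rose Bengal sodium-equivalent autofluorescence. Measurements followed overnight exposure (37C, 5% CO2) of HEK293 cells, 2,000 per well, to 23 nL compound.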
% is scaled to controls: 0 for no effect and ±100 for the full control effect.

CNCCO
inactive: Potency [1] | Potency [2] | Potency [3] | Potency [4] | outcome [5] | Potency [6] | outcome [7] | outcome [8] | outcome [9] | outcome [10]

CC(C#N)(CCC(=O)O)N=NC(C)(C#N)CCC(=O)O (stereo not given)
inactive: Potency [1] | Potency [2] | Potency [3] | Potency [4] | outcome [5] | Potency [6] | outcome [7] | outcome [8] | outcome [9] | outcome [10]

CC(C)(C)OC(=O)c1cccc(N)c1
active: Potency [6] 35.3 µM
inactive: Potency [1] | Potency [2] | Potency [3] | Potency [4] | outcome [5] | outcome [7] | outcome [8] | outcome [9] | outcome [10]

[K+]
inactive: Potency [1] | Potency [2] | Potency [3] | Potency [4] | outcome [5] | outcome [7] | outcome [8] | outcome [9] | outcome [10]

COc1ccc2cc1Oc1cc3c(cc1OC)CC[N+](C)(C)[C@H]3Cc1ccc(cc1)Oc1c(OC)c(OC)cc3c1[C@@H](C2)[N+](C)(C)CC3
inactive: Potency [1] | Potency [2] | Potency [3] | Potency [4] | outcome [5] | Potency [6] | outcome [7] | outcome [8] | outcome [9] | outcome [10]

O=C(CO)[C@@H](O)[C@H](O)[C@H](O)CO
inactive: Potency [1] | Potency [2] | Potency [3] | Potency [4] | outcome [5] | Potency [6] | outcome [7] | outcome [8] | outcome [9] | outcome [10]

C[N+](C)(CCOc1ccccc1)Cc1cccs1
inactive: Potency [1] | Potency [2] | Potency [3] | Potency [4] | outcome [5] | Potency [6] | outcome [7] | outcome [8] | outcome [9] | outcome [10]

C[C@@H]1CCC[C@H](C)N1
inactive: Potency [1] | Potency [2] | Potency [3] | Potency [4] | outcome [5] | Potency [6] | fluorescence, relative to Rose Bengal [7] 0.289% [at 18.6 µM] | fluorescence, % of triamterene [9] 0.0181% [at 18.6 µM] | fluorescence, % of fluorescent control [10] 0.0043% [at 18.6 µM]

CCNS(=O)(=O)c1ccc(C)cc1
inactive: Potency [1] | Potency [2] | Potency [3] | Potency [4] | outcome [5] | Potency [6] | outcome [7] | outcome [9] | outcome [10]

O=C(c1ccccc1)C1(O)CCCCC1
inactive: Potency [1] | Potency [2] | Potency [3] | Potency [4] | outcome [5] | Potency [6] | outcome [7] | outcome [8] | outcome [9] | outcome [10]

CCCCCCCCCCCCCCCCCCO
inactive: Potency [1] | Potency [2] | Potency [3] | Potency [4] | outcome [5] | Potency [6] | outcome [7] | outcome [8] | outcome [9] | outcome [10]

CC(COc1ccccc1)NN (stereo not given)
inactive: Potency [1] | Potency [2] | Potency [3] | Potency [4] | outcome [5] | Potency [6] | outcome [7] | outcome [8] | outcome [9] | outcome [10]

Clc1cc(Cl)cc(Cl)c1
inactive: Potency [1] | Potency [2] | Potency [3] | Potency [4] | outcome [5] | Potency [6] | outcome [7] | outcome [8] | outcome [9] | outcome [10]

C[C@H]1C[C@H]2[C@@H]3CCC4=CC(=O)C=C[C@]4(C)[C@H]3C(=O)C[C@]2(C)[C@@]1(O)C(=O)CO
inactive: Potency [1] | Potency [2] | Potency [3] | Potency [4] | outcome [5] | Potency [6] | outcome [7] | outcome [8] | outcome [9] | outcome [10]

c1ccc(CCc2ccccc2)cc1
inactive: Potency [1] | Potency [2] | Potency [3] | Potency [4] | outcome [5] | Potency [6] | outcome [7] | outcome [8] | outcome [9] | outcome [10]

C=CN1CCCCCC1=O
inactive: Potency [1] | Potency [2] | Potency [3] | Potency [4] | outcome [5] | Potency [6] | outcome [7] | outcome [8] | outcome [9] | outcome [10]

C[N+]1(CC2COC(c3ccccc3)(c3ccccc3)O2)CCCCC1 (stereo not given)
inactive: Potency [1] | Potency [2] | Potency [3] | Potency [4] | outcome [5] | Potency [6] | outcome [7] | outcome [8] | outcome [9] | outcome [10]

CC(=O)c1cnccn1
inactive: Potency [1] | Potency [2] | Potency [3] | Potency [4] | outcome [5] | Potency [6] | outcome [7] | outcome [9] | outcome [10]

O=C(CO)[C@@H](O)[C@H](O)[C@@H](O)CO
inactive: Potency [1] | Potency [2] | Potency [3] | Potency [4] | outcome [5] | Potency [6] | outcome [7] | outcome [8] | outcome [9] | outcome [10]

CCC1C(=O)OCC1Cc1cncn1C (stereo not given)
inactive: Potency [1] | Potency [2] | Potency [3] | Potency [4] | outcome [5] | Potency [6] | outcome [7] | outcome [8] | outcome [9] | outcome [10]

c1ccc2sc(SN3CCOCC3)nc2c1
inactive: Potency [1] | Potency [2] | Potency [3] | Potency [4] | outcome [5] | outcome [7] | outcome [8] | outcome [9] | outcome [10]

CC1(C)OC[C@@H](COC(=O)CCc2ccc(OC[C@@H](O)CNCCNC(=O)N3CCOCC3)cc2)O1
inactive: Potency [1] | Potency [2] | Potency [3] | Potency [4] | outcome [5] | Potency [6] | outcome [7] | outcome [8] | outcome [9] | outcome [10]

CC(CC=O)CC(C)(C)C (stereo not given)
inactive: Potency [1] | Potency [2] | Potency [3] | Potency [4] | outcome [5] | Potency [6] | outcome [7] | outcome [8] | outcome [9] | outcome [10]
